The assay concerns VDR homodimer (NR concentration 270 nM). The assay is described as follows: PBM binding z-score (relative to random genomic background probes); higher = stronger binding; sequences stand for … in GC…GCGATTGACAGCGTAGAATGAAGG
An outline of the steps:
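Antibodies against each partner of ligand-free nuclear receptor dimers (one per run) detected binding on custom Agilent 4×180K protein-binding microarrays after 1 h incubation. The double-stranded probes had 34-nt variable regions carrying direct-repeat seeds, single-nucleotide variants, half-site ablations and random human genomic background sequences. Binding z-scores, from regression-normalized fluorescence, use the random background probes as reference.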
AATATTAGTTGAGACGAGGGCAACCGATAGGTTG displayed a PBM binding z-score of 1.73.

Consider TCGAGTAGGTTAGGGTCATTCAGAATGGCGTCGA, for which the PBM binding z-score was found to be 3.97. In turn, TAGCCTAGGTAATTCAGGGGCCAGTATAGAAAGC showed a PBM binding z-score of -0.354. To CAAACTAGGTCAAGGTCGAAGTCGGTTTGTGCCA belongs 2.48; to AATACACGGTCATCGTAGGCCAGAGTACGCACAG, 0.733; to CGGACTAGGTCAAGGACAGTGAATCTCCGCACGC, -0.118. To CATACAGGGTCAGCTACGCCAGAGTAGGGACGGC belongs 1.09. With AGAACGAGGGCGCGCTGAGTTGATAGCAGAGTAG, the PBM binding z-score was 0.824.

As to CGTCAAAGTTCAACTAGGGTAACGTAAAGCACGC, the PBM binding z-score turned out to be 4.44.

For the sequence GCTCGGAGGAAAAGGTCAGAGCTTTGTCCGTAGA, the PBM binding z-score is -0.277. To CCTTACGTGTCAAGGTTATAGCACGGGTGGTACG belongs 0.926; to CCTCCTAGGTCAATGGTCAGCTAAAGCAGCTCGC, 0.912; to CCGACTGGGGCATAAAGGTTACCATACCATCCGG, 0.423. In turn, TCTGCTAGGTCAGTTGGTCAGCTACCGAGCTGCC showed a PBM binding z-score of -0.907. Consider GCTTGTAGATCAGGGTTAAGAAAGACTAAGCTAA, for which the PBM binding z-score is 0.148. To TGATATAGGTAATACAGGTGAAAGTCGGCATCTA belongs 0.316; to TCTTGTAGATCAGCATGTTAAGAAAGCTGGCCAA, -0.468. With CGAACTAGGTTATTGACAGGACAGTGAATAGTAA, the PBM binding z-score worked out at 0.278. As for ATCGAAAGGTCGACGAGGTGACTATACACCGTTT, the PBM binding z-score was determined as 1.11.

GCTGCTAGGTCAGGGTGGTCAGCTAACGGGTACG gave a PBM binding z-score of 0.245. Take ACTAGCAGGCCCAGTTTGGGTCACTCAAACAAAG: the PBM binding z-score is -0.243. To AGAATGAGGTTACCAAATATCAGGGAAACGCTTG belongs 0.512.

The values are drawn from the supplement of paper PMC6555819.
